Experiment [1] relates to Thyroperoxidase (TPO), gene 54314. Description: CCTE_Simmons_AUR_rTPO: CCTE's Amplex UltraRed Assay for Thyroperoxidase (TPO) Inhibition, Simmons Lab (AID 2283662; active = hit-call score of the fitted dose curve at least 0.9, where 1 is the maximum). An outline of the steps:
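Endpoint is decreased Amplex UltraRed fluorescence after a 30-min, 37C reaction of rat thyroid microsomes with 300 uM H2O2. Eight test concentrations (5 nM–87.5 uM final) in 0.5% DMSO, three biological replicates each.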

Experiment [2] is described as follows: CCTE_Simmons_CellTiterGLO_HEK293T: Viability Assessment in CCTE's Assays for Thyroperoxidase (TPO) Inhibition, Simmons Lab (AID 2283665; active = hit-call score of the fitted dose curve at least 0.9, where 1 is the maximum;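 note: cells exposed to compound for 24 h before readout; actives reduce ATP signal below DMSO vehicle meaning cytotoxicity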). The method in brief: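 HEK293T cells in DMEM with 1% FBS, dosed 24 h at 37C with 8 concentrations, 5 nM–87.5 uM final, 0.5% DMSO. ATP measured by CellTiter Glo luminescence; loss of signal vs DMSO, three biological replicates.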

The target in experiment [3] is Luciferin 4-monooxygenase (Photinus pyralis) (UniProt P08659). As to the kind of experiment: CCTE_Simmons_QuantiLum_inhib_2: CCTE's Firefly Luciferase Inhibition Assay, Simmons Lab (AID 2283767; active = hit-call score of the fitted dose curve at least 0.9, where 1 is the maximum;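 note: potency for inhibitors that lower luciferase luminescence relative to DMSO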). The method in brief:
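Cell-free recombinant firefly luciferase (5 ng/well) in 200mM potassium phosphate with 1 mg/ml BSA, 30 min at 37C with 8 concentrations from 5 nM to 87.5 uM [final], 0.5% DMSO. Luminescence read after D-luciferin (150uM)/dATP (147uM) reagent injection, pH 7.8; triplicates.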

Experiment [4] can be described thus: UKN5_HCS_SBAD2_cell_viability: Viability Assessment in the University of Konstanz (UKN) Leist Lab Neurite Outgrowth Assay in human iPSC-derived immature Dorsal Root Ganglia Neurons (UKN5) (AID 2284056). An outline of the steps: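 iPSC-derived immature peripheral neurons (SBAD2) seeded on Matrigel with CHIR99021, SU5402 and DAPT, dosed 1 h later for 24 h. Viability from Hoechst H-33342 and calcein-AM live staining, high-content imaging; bidirectional fit versus DMSO.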

Experiment [5] in a line: CCTE_Shafer_MEA_dev_LDH: CCTE's Lactate Dehydrogenase Assay for Cytotoxicity in the Neural Network Formation Assay, Shafer Lab (AID 2284068; active = hit-call score of the fitted dose curve at least 0.9, where 1 is the maximum;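 note: exposure for twelve days from plating with re-dosing on DIV 5 and 9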). An outline of the steps: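 Developing rat cortical networks on MEA plates are exposed to compound for 12 days from plating. LDH activity is measured spectrophotometrically, with DMSO as baseline.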
Experiment [6] is described as follows: UKN5_HCS_SBAD2_neurite_outgrowth: University of Konstanz (UKN) Leist Lab Neurite Outgrowth Assay in human iPSC-derived immature Dorsal Root Ganglia Neurons (UKN5) (AID 2284070). The following applies: actives raise or lower the signal. An outline of the steps: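 SBAD2 iPSC-derived immature peripheral neurons on Matrigel, 100.000 cells/cm2, medium with CHIR99021 (1.5 uM), SU5402 (5 uM), DAPT (5 uM); compound added 1 h post-seeding for 24 h. Calcein-AM neurite area by high-content imaging; Hoechst H-33342 viability; bidirectional fit vs DMSO.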

Experiment [7] is described as follows: CCTE_Shafer_MEA_dev_AB: CCTE's Alamar Blue Assay for Cytotoxicity in the Neural Network Formation Assay, Shafer Lab (AID 2284083; active = hit-call score of the fitted dose curve at least 0.9, where 1 is the maximum;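 note: resazurin reduction fluorescence as viability of cultured neurons; twelve days of exposure from plating with re-dosing on DIV 5 and 9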). The method in brief: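 Cytotoxicity companion to the developmental MEA: primary rat cortical neurons, 12-day exposure starting day 0, compound refreshed DIV 5 and 9; resazurin fluorescence, fitted against DMSO vehicle.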
For orientation: Resazurin is reduced to fluorescent resorufin, in cell work by metabolically active cells.

Experiment [8] can be described thus: UKN4_HCS_LUHMES_neurite_outgrowth: University of Konstanz (UKN) Leist Lab Neurite Outgrowth Assay in human LUHMES cells (UKN4) (AID 2284206). Conditions: actives raise or lower the signal. An outline of the steps: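 Human LUHMES neuronal precursors, differentiated 2 days then replated without cAMP and GDNF, exposed to compounds for 24 h. Neurite area imaged by high-content microscopy after calcein-AM live staining; Hoechst H-33342 for viability; bidirectional fit versus DMSO.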

A short description of experiment [9]: IUF_NPC1a_proliferation_area_72hr: Leibniz Research Institute for Environmental Medicine (IUF) 72-hour Neural Progenitor Cell Proliferation Area Assay (NPC1a) (AID 2284208). The method in brief: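 Single 0.25–0.35 mm human fetal neural progenitor spheres in proliferation medium with EGF and FGF, exposed 72 h from plating without renewal at 37C, pH 7.2-7.6. Sphere area growth measured by automated phase-contrast imaging, relative to DMSO.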

The nature of experiment [10]: IUF_NPC1_viability_72hr: Viability Assessment at 72 hours in the Leibniz Research Institute for Environmental Medicine (IUF) Neural Progenitor Cell Proliferation Assay (NPC1) (AID 2284209). An outline of the steps: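 Single spheres (0.25-0.35 mm) of human fetal cortex-derived neural progenitor cells were grown in proliferation medium with EGF and FGF at 37C and 5% CO2. They were exposed for 72 h without renewal, and viability was read by alamar blue resorufin fluorescence.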

A short description of experiment [11]: CCTE_Mundy_HCI_Cortical_Synap_Neur_Matur_NeuriteSpotCountPerNeuriteLength: CCTE's Synaptogenesis and Neurite Maturation Assay in rat cortical cells for Neurite Spot Count per Neurite Length, Mundy Lab (AID 2284210). The method in brief: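 Primary rat cortical neurons, compound exposure DIV 7–12, 288.33 h endpoint. Hoechst, anti-MAP2 and anti-synaptophysin labelling; neurite-associated puncta per neurite length scored by automated imaging relative to DMSO controls.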

The nature of experiment [12]: CCTE_Mundy_HCI_Cortical_NOG_NeuriteCount: CCTE's Neurite Outgrowth Assay in rat cortical cells for Neurite Count, Mundy Lab (AID 2284212).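 Note: cells fixed about two days after chemical exposure began.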 An outline of the steps: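 Neurite number per cell from high-content imaging of betaIII-tubulin immunostaining, with Hoechst nuclear counterstain.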
A short description of experiment [13]: CCTE_Mundy_HCI_Cortical_NOG_NeuriteLength: CCTE's Neurite Outgrowth Assay in rat cortical cells for Neurite Length, Mundy Lab (AID 2284213).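 Note: neurites imaged about 48 to 50 h after chemical exposure began.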 An outline of the steps: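 Neurite length was read by high-content imaging of βIII-tubulin-labelled neurites in rat primary cortical cultures. Activity was fitted relative to DMSO.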
The nature of experiment [14]: CCTE_Mundy_HCI_Cortical_Synap_Neur_Matur_NeuriteLength: CCTE's Synaptogenesis and Neurite Maturation Assay in rat cortical cells for Neurite Length, Mundy Lab (AID 2284214). The method in brief:
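Rat primary cortical cultures, AraC added DIV 5, dosed DIV 7 through DIV 12 […]. Fixed, MAP2/synaptophysin immunostained with Hoechst; neurite length by high-content imaging, fitted in positive direction versus DMSO.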

A short description of experiment [15]: TAMU_PeakParms_SingleDonor1434_Chronotropy: Texas A&M University (TAMU) 1.5-hr Human Induced Pluripotent Stem Cell (iPSC)-derived Cardiomyocytes Calcium (Ca+2) Flux Assay for Cardiotoxicity: Chronotropy (changes in peak frequency) (AID 2284217). Conditions: actives raise or lower the signal. An outline of the steps:
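Using fluorescent Ca2+ flux, average beats per second are measured in human iPSC-derived cardiomyocytes treated 90 min (0.5% DMSO vehicle, 0.2–100 uM). Non-beating data points are removed; activity is modeled in both directions relative to DMSO controls.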

A short description of experiment [16]: CCTE_Mundy_HCI_Cortical_Synap_Neur_Matur_SynapseCount: CCTE's Synaptogenesis and Neurite Maturation Assay in rat cortical cells for Synapse Count, Mundy Lab (AID 2284218). The method in brief: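 Rat primary cortical cultures, AraC at DIV 5, chemical dosing DIV 7 to DIV 12 (288.33 h). Fixed cells stained for MAP2, synaptophysin and Hoechst; synapses per neuron counted by high-content imaging, loss of signal versus DMSO.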

Experiment [17] is described as follows: CCTE_Mundy_HCI_hN2_NOG_NeuriteCount: CCTE's Neurite Outgrowth Assay in human hN2 cells for Neurite Count, Mundy Lab (AID 2284219; active = hit-call score of the fitted dose curve at least 0.9, where 1 is the maximum). An outline of the steps:
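In this morphology assay, hNP1-derived neurons received test chemical 2 h post-plating and were fixed two days later in warm paraformaldehyde/sucrose containing Hoechst 33342. Neurites, labelled by rabbit anti-βIII-tubulin (1:800) and Alexa Fluor-488 (1:500), were counted automatically.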

Experiment [18] in a line: CCTE_Mundy_HCI_hN2_NOG_NeuriteLength: CCTE's Neurite Outgrowth Assay in human hN2 cells for Neurite Length, Mundy Lab (AID 2284220; active = hit-call score of the fitted dose curve at least 0.9, where 1 is the maximum). The method in brief: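 Plate hNP1-derived neurons, then add chemical 2 h later as a 1/10 dilution. Stain with anti-βIII-tubulin then Alexa Fluor-488 secondary, and image automatically to measure neurite length.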
Experiment [19] is described as follows: CCTE_Mundy_HCI_hN2_NOG_NeuronCount: CCTE's Neurite Outgrowth Assay in human hN2 cells for Neuron Count, Mundy Lab (AID 2284221; active = hit-call score of the fitted dose curve at least 0.9, where 1 is the maximum). The method in brief:
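Read-out is the number of betaIII-tubulin-positive neurons imaged by automated high-content analysis, with DMSO as negative control.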

Experiment [20] is described as follows: CCTE_Mundy_HCI_Cortical_Synap_Neur_Matur_CellBodySpotCount: CCTE's Synaptogenesis and Neurite Maturation Assay in rat cortical cells for Cell Body Spot Count, Mundy Lab (AID 2284223). An outline of the steps: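 Primary rat cortical cultures, AraC added at DIV 5; dosed DIV 7 through DIV 12 […]. Fixed, stained for MAP2 and synaptophysin with Hoechst; cell body-associated synaptophysin puncta per neuron counted by high-content imaging, loss vs DMSO.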

The nature of experiment [21]: CCTE_Mundy_HCI_hNP1_Pro_ResponderAvgInten: CCTE's Proliferation Assay in human neuroprogenitor cells, Mundy Lab (AID 2284224; active = hit-call score of the fitted dose curve at least 0.9, where 1 is the maximum). An outline of the steps: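 Proliferation was scored as BrdU labelling intensity in human neural progenitors derived from WA09 embryonic cells, measured 26.25 hours after chemical dosing. Activity was fitted relative to DMSO.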
A short description of experiment [22]: UKN4_HCS_LUHMES_cell_viability: Viability Assessment in the University of Konstanz (UKN) Leist Lab Neurite Outgrowth Assay in human LUHMES cells (UKN4) (AID 2284232). The method in brief: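 LUHMES precursors differentiated 2 days, replated at 30000 cells/well without cAMP/GDNF, then compound-treated 24 h. Viability from Hoechst H-33342 and calcein-AM live staining (30 min) by high-content fluorescence imaging; bidirectional fit versus DMSO.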

Experiment [23] in a line: UKN2_HCS_IMR90_cell_viability: Viability Assessment in the University of Konstanz (UKN) Leist Lab Neural Crest Cell Migration Assay in human induced IMR90 Pluripotent Stem Cells (UKN2) (AID 2284233).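 Note: viability of neural crest cells differentiated from IMR90 iPSC measured by calcein-AM fluorescence imaging; cells exposed to compound for 24 h after a 24 h migration phase.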 The method in brief:
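Human IMR90-derived neural crest cells were allowed to migrate for 24 h into a cell-free zone, then exposed to test chemicals for 24 h. Calcein-AM and Hoechst staining with high-content imaging gave viability, analysed against DMSO baseline.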

Values joined by “and” are separate entries in the source; they are usually repeats but may differ in a detail not shown here. Equal values may be shown once. Results filed as inconclusive are left out. A structure can be active in one record and inactive in another. Active and inactive are the calls of the source. Rule for the calls, unless noted: active = hit-call score of the fitted dose curve at least 0.9, where 1 is the maximum; inactive = score below 0.9.

Sequence of Luciferin 4-monooxygenase (Photinus pyralis) (P08659 whole entry, looked up): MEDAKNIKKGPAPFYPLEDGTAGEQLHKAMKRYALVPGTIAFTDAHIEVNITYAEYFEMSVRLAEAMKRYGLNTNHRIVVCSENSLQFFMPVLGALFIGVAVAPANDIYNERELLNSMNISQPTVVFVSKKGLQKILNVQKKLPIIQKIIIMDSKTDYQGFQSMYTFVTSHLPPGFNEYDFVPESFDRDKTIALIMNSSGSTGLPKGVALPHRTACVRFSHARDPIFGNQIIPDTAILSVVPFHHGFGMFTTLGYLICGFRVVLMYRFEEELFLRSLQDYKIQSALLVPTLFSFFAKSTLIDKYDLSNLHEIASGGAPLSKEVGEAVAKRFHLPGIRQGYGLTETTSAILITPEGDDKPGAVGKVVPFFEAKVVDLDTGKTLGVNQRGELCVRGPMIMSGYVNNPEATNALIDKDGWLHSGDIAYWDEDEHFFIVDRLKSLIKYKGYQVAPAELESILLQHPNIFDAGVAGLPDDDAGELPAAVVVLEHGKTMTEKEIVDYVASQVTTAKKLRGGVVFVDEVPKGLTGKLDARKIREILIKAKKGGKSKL

A word on the AC50: it is the midpoint of the concentration-response curve, whichever way the signal moves. With `[CH3][Hg][Cl]`, the call in [1], in experiment [10] and in experiment [20] was inactive. The AC50 was 4180 nM (active) in experiment [2]; 4220 nM (active) in [3]; 3170 nM (active) in experiment [4]; 182 nM (active) in [5]; 636 nM (active) in experiment [6]; 283 nM (active) in experiment [7]. Besides, the AC50 in experiment [8] was 164 nM (active); in [9] it was 370 nM (active); in [10], 820 nM (active); in experiment [11] it was 881 nM (active); in experiment [12] it was 493 nM (active); in experiment [13], 222 nM (active) and 316 nM (active). Moreover, the AC50 was 428 nM (active) in [14]; 21200 nM (active) in experiment [15]; 582 nM (active) in experiment [16]; 118 nM (active) in experiment [17]; 99 nM (active) in experiment [18]; 172 nM (active) in experiment [19]. The results for the AC50 in [21], in experiment [22] and in [23] were 2120 nM (active), 381 nM (active) and 5000 nM (active), respectively.
